Reference: paper PMC7862700, “An all-to-all approach to the identification of sequence-specific readers for epigenetic DNA modifications on cytosine”

Assays:
Test in all cases: DAPPL (digital affinity profiling via proximity ligation, sequencing); 10 mM Tris-HCl pH 7.5, 50 mM NaCl, 1 mM DTT, 4% glycerol, room temperature, 30 min; GST-TFs on glutathione beads, 16-mer random dsDNA library, 0.1% formaldehyde crosslink after washing; high values mean tight binding
FEV = target: T1, FEV (Homo sapiens, UniProt Q99581 1-238); settings: protein: recombinant; tags: N-terminal GST; dsDNA, one strand shown
T1 sequence: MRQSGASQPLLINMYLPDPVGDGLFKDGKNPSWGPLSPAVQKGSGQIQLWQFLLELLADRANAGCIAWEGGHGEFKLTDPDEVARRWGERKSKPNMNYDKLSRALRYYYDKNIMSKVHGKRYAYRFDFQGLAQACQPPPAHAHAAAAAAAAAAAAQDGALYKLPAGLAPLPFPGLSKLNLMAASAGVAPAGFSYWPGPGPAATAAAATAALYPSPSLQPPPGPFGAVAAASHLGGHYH
How it was run: (§1)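 The binding signal reported is, for every hexamer, its read frequency for a factor over its read frequency for the tag-only sample. Reads came from pools of yeast-expressed, GST-fused human transcription factors on glutathione beads, barcoded with DNA and mixed with that sample, which were incubated with 200 nmole of a random double-stranded 16-mer DNA library in Tris/NaCl/DTT/glycerol buffer at room temperature for 30 min. After washing, the pools were crosslinked with 0.1% formaldehyde, proximity-ligated with BsaI/T4 ligase for 1 h at 37 °C, PCR-amplified and sequenced on an Illumina NextSeq500.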

ETV5 = ETV5 (Homo sapiens, UniProt P41161 1-510); settings: protein: recombinant; tags: N-terminal GST; dsDNA, one strand shown
How it was run: as §1

HSF1 = HSF1 (Homo sapiens, UniProt Q00613 1-529); settings: protein: recombinant; tags: N-terminal GST; chain copies: 3; dsDNA, one strand shown
How it was run: as §1

SPIC = target: T2, SPIC (Homo sapiens, UniProt Q8N5J4 1-248); settings: protein: recombinant; tags: N-terminal GST; dsDNA, one strand shown
T2 sequence: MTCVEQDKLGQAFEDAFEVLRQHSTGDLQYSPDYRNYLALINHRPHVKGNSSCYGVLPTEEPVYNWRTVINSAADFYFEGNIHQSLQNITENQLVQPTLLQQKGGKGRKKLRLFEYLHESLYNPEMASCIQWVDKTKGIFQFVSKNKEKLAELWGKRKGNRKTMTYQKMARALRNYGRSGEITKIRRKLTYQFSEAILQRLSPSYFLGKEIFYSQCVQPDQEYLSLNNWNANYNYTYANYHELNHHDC
How it was run: as §1

ELF4 = ELF4 (Homo sapiens, UniProt Q99607 1-663); settings: protein: recombinant; tags: N-terminal GST; dsDNA, one strand shown
How it was run: as §1

ELK4 = target: T3, ELK4 (Homo sapiens, UniProt P28324-2 1-405); settings: protein: recombinant; tags: N-terminal GST; dsDNA, one strand shown
T3 sequence: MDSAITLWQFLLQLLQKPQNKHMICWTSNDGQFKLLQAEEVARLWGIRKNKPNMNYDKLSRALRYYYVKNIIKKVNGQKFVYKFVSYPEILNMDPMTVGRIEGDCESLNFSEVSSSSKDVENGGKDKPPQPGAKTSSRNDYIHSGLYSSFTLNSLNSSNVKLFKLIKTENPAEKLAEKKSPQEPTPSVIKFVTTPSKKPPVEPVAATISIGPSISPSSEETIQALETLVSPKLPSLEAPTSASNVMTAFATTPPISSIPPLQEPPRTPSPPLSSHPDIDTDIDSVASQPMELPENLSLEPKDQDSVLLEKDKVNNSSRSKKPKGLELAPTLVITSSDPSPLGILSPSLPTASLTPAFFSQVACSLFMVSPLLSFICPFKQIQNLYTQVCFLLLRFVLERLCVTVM
How it was run: as §1

ETV2 = target: T4, ETV2 (Homo sapiens, UniProt O00321 1-342); settings: protein: recombinant; tags: N-terminal GST; dsDNA, one strand shown
T4 sequence: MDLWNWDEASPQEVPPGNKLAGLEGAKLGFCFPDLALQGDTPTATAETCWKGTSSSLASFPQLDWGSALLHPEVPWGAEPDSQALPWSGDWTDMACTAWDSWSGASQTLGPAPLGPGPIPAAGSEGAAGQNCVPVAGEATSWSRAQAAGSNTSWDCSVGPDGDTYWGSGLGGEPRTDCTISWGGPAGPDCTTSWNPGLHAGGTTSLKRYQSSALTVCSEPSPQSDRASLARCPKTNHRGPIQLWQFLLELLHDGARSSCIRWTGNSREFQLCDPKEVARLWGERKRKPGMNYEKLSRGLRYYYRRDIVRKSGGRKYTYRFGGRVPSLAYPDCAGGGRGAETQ
How it was run: as §1

ELF3 = target: T5, ELF3 (Homo sapiens, UniProt P78545 1-371); settings: protein: recombinant; tags: N-terminal GST; dsDNA, one strand shown
T5 sequence: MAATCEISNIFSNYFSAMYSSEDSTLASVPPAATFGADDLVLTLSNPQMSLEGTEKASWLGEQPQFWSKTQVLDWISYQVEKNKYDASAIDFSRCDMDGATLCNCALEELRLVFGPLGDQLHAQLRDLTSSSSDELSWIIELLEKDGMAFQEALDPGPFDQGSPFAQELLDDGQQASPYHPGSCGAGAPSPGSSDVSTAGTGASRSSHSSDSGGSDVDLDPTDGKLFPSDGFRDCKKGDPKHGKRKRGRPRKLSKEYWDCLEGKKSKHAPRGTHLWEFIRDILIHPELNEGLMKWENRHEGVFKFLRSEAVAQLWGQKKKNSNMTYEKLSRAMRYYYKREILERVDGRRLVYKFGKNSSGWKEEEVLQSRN
How it was run: as §1

CRX = CRX (Homo sapiens, UniProt O43186 1-299); settings: protein: recombinant; tags: N-terminal GST; dsDNA, one strand shown
How it was run: as §1

ETV1 = ETV1 (Homo sapiens, UniProt P50549 1-477); settings: protein: recombinant; tags: N-terminal GST; dsDNA, one strand shown
How it was run: as §1

ERF = target: T6, ERF (Homo sapiens, UniProt P50548 1-548); settings: protein: recombinant; tags: N-terminal GST; dsDNA, one strand shown
T6 sequence: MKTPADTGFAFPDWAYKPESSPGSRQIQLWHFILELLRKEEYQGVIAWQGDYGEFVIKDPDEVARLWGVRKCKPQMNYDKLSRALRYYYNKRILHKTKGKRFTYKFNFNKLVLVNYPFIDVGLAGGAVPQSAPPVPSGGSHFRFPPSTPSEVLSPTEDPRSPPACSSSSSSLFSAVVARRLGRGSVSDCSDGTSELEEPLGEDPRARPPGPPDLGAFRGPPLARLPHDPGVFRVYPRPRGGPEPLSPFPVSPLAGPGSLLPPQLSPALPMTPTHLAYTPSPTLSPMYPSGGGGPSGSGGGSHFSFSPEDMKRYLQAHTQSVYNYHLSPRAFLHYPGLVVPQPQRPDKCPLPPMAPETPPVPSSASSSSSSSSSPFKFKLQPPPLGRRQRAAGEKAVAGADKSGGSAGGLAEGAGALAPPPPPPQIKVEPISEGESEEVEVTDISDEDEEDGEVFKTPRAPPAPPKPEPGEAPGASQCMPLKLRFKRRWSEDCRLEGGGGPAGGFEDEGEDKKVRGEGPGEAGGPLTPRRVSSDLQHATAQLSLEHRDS
How it was run: as §1

ETV3L = target: T7, ETV3L (Homo sapiens, UniProt Q6ZN32 1-361); settings: protein: recombinant; tags: N-terminal GST; dsDNA, one strand shown
T7 sequence: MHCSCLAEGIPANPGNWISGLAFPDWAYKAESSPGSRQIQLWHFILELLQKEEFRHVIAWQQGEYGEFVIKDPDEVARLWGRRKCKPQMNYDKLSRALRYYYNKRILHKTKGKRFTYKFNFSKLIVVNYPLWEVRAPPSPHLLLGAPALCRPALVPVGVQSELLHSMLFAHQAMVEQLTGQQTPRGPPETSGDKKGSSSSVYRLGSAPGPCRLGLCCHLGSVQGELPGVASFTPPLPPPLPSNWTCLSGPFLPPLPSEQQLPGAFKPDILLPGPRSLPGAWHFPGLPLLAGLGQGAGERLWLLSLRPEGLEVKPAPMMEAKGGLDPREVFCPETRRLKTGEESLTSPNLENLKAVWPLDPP
How it was run: as §1

ETS2 = target: T8, ETS2 (Homo sapiens, UniProt P15036 1-469); settings: protein: recombinant; tags: N-terminal GST; dsDNA, one strand shown
T8 sequence: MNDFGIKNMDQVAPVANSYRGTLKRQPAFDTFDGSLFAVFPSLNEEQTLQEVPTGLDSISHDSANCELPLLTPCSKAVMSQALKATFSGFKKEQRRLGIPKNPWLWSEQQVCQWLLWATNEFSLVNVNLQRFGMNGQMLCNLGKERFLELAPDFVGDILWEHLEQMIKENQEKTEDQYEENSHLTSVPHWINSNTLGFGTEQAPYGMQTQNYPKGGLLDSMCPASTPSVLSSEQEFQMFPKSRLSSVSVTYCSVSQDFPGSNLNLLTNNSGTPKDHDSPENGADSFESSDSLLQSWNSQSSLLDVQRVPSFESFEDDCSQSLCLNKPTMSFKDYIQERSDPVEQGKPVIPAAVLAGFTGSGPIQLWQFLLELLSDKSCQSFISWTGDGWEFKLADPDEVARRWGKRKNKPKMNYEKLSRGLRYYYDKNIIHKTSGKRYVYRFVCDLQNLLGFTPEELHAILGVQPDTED
How it was run: as §1

SPDEF = target: T9, SPDEF (Homo sapiens, UniProt O95238 1-335); settings: protein: recombinant; tags: N-terminal GST; dsDNA, one strand shown
T9 sequence: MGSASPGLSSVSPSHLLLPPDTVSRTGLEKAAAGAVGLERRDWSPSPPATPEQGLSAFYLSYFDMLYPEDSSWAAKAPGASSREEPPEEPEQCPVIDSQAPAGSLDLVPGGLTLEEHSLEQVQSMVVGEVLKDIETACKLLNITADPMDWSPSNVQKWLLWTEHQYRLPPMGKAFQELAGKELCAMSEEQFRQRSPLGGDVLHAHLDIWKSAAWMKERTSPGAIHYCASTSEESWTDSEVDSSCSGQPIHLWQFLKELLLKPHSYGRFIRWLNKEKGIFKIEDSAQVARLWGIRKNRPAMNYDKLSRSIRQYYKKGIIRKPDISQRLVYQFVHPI
How it was run: as §1

ETV7 = target: T10, ETV7 (Homo sapiens, UniProt Q9Y603 1-341); settings: protein: recombinant; tags: N-terminal GST; dsDNA, one strand shown
T10 sequence: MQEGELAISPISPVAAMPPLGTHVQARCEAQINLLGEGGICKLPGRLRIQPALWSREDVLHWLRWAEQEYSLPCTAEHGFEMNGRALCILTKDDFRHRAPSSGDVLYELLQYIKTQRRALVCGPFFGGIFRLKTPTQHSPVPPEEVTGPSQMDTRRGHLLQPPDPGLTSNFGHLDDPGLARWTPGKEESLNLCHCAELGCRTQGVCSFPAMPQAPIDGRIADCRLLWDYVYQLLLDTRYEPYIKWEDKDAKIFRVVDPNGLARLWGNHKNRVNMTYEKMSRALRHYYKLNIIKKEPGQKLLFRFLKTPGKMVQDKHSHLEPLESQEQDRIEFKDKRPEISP
How it was run: as §1

ELF5 = target: T11, ELF5 (Homo sapiens, UniProt Q9UKW6-2 1-255); settings: protein: recombinant; tags: N-terminal GST; dsDNA, one strand shown
T11 sequence: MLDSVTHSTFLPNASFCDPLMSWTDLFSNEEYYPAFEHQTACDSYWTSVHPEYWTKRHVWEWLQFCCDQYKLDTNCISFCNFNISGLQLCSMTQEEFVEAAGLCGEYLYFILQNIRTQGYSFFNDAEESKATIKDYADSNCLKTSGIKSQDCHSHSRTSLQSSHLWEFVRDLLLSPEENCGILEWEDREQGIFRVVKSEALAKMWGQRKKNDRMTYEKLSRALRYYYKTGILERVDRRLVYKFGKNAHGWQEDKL
How it was run: as §1

ETV3 = target: T12, ETV3 (Homo sapiens, UniProt P41162-2 1-143); settings: protein: recombinant; tags: N-terminal GST; dsDNA, one strand shown
T12 sequence: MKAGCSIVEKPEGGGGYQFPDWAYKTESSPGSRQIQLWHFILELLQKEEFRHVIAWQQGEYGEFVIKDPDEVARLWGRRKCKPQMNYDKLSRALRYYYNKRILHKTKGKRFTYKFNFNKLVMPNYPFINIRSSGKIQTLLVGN
How it was run: as §1

ETV6 = ETV6 (Homo sapiens, UniProt P41212 1-452); settings: protein: recombinant; tags: N-terminal GST; dsDNA, one strand shown
How it was run: as §1

Sequence of ETV5 (P41161 whole entry): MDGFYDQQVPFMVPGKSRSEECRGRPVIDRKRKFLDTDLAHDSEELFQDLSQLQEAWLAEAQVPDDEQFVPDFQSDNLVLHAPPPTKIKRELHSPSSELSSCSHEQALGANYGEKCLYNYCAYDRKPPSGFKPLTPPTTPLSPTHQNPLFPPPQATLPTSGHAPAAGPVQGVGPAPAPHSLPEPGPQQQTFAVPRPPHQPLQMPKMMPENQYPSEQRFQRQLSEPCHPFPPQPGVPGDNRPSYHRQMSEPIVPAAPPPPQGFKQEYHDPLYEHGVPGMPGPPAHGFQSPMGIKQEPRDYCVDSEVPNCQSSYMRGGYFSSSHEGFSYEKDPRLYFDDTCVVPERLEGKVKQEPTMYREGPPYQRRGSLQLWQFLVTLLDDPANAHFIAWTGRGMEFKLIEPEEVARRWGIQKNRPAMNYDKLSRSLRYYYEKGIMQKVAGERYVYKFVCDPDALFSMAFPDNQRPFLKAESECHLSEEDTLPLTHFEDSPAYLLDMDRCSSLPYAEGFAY
Sequence of HSF1 (Q00613 whole entry): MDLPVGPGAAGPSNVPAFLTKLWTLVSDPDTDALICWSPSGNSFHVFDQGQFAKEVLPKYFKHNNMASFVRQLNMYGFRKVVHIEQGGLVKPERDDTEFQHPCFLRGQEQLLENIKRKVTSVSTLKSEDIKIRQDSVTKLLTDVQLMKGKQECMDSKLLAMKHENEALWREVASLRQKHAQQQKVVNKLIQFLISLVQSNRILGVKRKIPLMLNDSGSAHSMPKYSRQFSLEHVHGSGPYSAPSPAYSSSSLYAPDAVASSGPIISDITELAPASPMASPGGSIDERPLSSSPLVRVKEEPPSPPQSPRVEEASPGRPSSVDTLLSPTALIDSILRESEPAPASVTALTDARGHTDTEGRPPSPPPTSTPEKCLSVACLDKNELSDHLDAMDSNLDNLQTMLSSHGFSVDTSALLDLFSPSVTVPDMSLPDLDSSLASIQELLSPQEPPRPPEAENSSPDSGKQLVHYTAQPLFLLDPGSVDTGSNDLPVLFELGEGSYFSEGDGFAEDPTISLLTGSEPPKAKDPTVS
Sequence of ELF4 (Q99607 whole entry): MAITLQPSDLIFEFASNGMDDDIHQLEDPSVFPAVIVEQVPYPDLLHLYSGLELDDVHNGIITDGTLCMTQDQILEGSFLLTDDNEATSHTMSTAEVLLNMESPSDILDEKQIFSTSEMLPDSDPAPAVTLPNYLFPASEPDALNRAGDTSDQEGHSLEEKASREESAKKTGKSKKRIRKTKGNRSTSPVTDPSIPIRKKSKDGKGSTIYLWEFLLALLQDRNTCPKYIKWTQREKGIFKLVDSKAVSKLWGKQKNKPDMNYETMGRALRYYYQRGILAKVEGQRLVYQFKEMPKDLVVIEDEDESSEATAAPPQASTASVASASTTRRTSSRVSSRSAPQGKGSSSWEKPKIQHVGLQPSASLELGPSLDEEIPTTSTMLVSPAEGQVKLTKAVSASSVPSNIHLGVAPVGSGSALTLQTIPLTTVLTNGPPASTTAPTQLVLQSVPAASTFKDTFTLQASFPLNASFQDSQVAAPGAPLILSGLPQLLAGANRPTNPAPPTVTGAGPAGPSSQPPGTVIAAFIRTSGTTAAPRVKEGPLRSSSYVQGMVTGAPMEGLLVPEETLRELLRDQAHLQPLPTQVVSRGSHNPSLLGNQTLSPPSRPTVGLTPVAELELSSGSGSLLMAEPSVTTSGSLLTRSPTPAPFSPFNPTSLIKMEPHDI
Sequence of ETV6 (P41212 whole entry): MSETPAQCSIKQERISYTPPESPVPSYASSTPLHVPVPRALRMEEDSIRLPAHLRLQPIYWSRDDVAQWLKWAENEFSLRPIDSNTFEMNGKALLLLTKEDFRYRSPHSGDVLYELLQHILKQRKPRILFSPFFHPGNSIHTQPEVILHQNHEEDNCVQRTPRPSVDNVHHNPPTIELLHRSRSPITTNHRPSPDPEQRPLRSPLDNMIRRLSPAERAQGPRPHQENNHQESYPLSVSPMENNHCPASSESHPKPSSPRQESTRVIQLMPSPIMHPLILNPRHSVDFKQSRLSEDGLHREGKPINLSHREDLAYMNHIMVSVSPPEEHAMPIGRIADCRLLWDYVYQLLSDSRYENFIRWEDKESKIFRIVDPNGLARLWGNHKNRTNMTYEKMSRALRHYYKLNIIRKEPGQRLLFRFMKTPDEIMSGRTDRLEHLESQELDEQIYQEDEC
Sequence of CRX (O43186 whole entry): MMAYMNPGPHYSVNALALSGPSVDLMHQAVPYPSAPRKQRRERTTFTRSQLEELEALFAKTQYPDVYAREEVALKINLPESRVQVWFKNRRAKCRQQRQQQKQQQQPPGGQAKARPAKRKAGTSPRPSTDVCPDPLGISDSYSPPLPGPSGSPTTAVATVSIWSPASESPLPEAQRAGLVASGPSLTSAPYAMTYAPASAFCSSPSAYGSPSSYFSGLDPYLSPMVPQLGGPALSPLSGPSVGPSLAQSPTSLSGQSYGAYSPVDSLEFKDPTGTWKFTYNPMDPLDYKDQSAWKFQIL
Sequence of ETV1 (P50549 whole entry): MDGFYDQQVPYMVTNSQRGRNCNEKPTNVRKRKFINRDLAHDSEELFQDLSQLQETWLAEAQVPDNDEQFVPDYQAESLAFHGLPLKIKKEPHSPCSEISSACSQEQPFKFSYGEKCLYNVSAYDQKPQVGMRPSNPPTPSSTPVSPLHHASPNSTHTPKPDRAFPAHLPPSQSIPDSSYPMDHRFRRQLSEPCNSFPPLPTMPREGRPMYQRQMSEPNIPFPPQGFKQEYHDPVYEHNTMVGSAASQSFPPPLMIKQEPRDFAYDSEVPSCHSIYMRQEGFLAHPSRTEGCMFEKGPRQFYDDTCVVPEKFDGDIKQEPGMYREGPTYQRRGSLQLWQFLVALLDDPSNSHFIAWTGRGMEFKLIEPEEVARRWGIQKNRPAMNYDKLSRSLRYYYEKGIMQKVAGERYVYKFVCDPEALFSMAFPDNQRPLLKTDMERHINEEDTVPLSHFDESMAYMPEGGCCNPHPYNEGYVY

For TCGACC, the binding signal (FEV) was 1.32 fold enrichment (6-mer frequency, TF over GST control), the binding signal (ETV5) was 1.27 fold enrichment (6-mer frequency, TF over GST control) and the binding signal (HSF1) was 1.23 fold enrichment (6-mer frequency, TF over GST control). The binding signal (SPIC) was 1.17 fold enrichment (6-mer frequency, TF over GST control), the binding signal (ELF4) was 1.39 fold enrichment (6-mer frequency, TF over GST control) and the binding signal (ELK4) was 1.11 fold enrichment (6-mer frequency, TF over GST control). For the same sequence, the binding signal (ETV2) was 1.35 fold enrichment (6-mer frequency, TF over GST control), the binding signal (ELF3) was 1.23 fold enrichment (6-mer frequency, TF over GST control) and the binding signal (CRX) was 1.11 fold enrichment (6-mer frequency, TF over GST control). The binding signal (ETV1) was 1.25 fold enrichment (6-mer frequency, TF over GST control), the binding signal (ERF) was 1.31 fold enrichment (6-mer frequency, TF over GST control) and the binding signal (ETV3L) was 1.33 fold enrichment (6-mer frequency, TF over GST control). The binding signal (ETS2) was 1.24 fold enrichment (6-mer frequency, TF over GST control), the binding signal (SPDEF) was 1.37 fold enrichment (6-mer frequency, TF over GST control) and the binding signal (ETV7) was 1.21 fold enrichment (6-mer frequency, TF over GST control). The binding signal (ELF5) was 1.28 fold enrichment (6-mer frequency, TF over GST control), the binding signal (ETV3) was 1.27 fold enrichment (6-mer frequency, TF over GST control) and the binding signal (ETV6) was 1.3 fold enrichment (6-mer frequency, TF over GST control).
